Drawing on PubChem BioAssay AID720582 (The Scripps Research Institute Molecular Screening Center, 2013), this text covers inhibition for 15 molecules.

Screen size: about 370,000 compounds; about 2,300 (0.62%) were called active.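 The calls were made as follows: active = inhibition above a per-campaign cutoff equal to the mean of compounds falling between control-based bounds plus 3 SD (cut at about 20% in these data); inactive = the rest.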 Many of the other results were omitted from the sample, so actives are more common in it than they were.

Sequence of Disintegrin and metalloproteinase domain-containing protein 10 (Homo sapiens) (O14672 214-748 limits assumed): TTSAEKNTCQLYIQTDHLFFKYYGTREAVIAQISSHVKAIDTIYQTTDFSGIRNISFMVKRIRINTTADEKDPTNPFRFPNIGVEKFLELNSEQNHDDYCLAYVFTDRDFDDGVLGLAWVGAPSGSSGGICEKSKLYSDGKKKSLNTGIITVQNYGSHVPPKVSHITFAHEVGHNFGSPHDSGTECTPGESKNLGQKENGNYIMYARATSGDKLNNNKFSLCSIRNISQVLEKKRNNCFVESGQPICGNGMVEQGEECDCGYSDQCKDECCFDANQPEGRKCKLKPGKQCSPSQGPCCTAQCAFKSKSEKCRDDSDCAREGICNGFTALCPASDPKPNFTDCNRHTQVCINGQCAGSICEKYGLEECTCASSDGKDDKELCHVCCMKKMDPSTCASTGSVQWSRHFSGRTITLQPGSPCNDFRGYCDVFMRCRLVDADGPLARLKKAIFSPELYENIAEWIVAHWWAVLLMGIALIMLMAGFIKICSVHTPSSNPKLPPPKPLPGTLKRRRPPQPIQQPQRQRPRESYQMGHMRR

This experiment addresses Disintegrin and metalloproteinase domain-containing protein 10 (Homo sapiens) (UniProt O14672). As to the kind of experiment: blockers of ADAM10 peptide cleavage – biochemical, QFRET, HTS, primary screen (AID 720582).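 Also: 0% = DMSO wells while the 100% control is not disclosed.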 As to conditions: recombinant ADAM10, EDANS/DABCYL FRET peptide cleavage, 3 h; at 7 µM; hits give high values.
For the molecule `COc1ccc(-n2nnnc2C(c2cccc3ccccc23)N2CCC(n3c(=O)[nH]c4ccccc43)CC2)cc1` (stereo not given), the inhibition is 22.7% (active).
For `O=C(Cn1c(=O)n(CC2CS2)c2ccccc21)N1CCCCC1` (stereo not given) the value was -0.6% (inactive); for `CCOP(=O)(OCC)C(O)c1ccc(OC)cc1OC` (stereo not given), 1.75% (inactive); for `O=C(NCC(c1cccnc1)N1CCN(c2ccccc2)CC1)Oc1ccccc1` (stereo not given), 0.63% (inactive).
The same measure for `CN1CCC(N(C)Cc2cccnc2)CC1`: -14.6% (inactive); for `COC(=O)C1=C(c2cccc(OCc3ccccc3)c2)C[C@@H]2CC[C@H]1N2C(=O)NCc1ccc(Br)cc1`: 19.1% (inactive); for `O=C1C2(Cl)C3(Cl)C4(Cl)C(Cl)(Cl)C5(Cl)C3(Cl)C1(Cl)C5(Cl)C24Cl` (stereo not given): 31.6% (active).
For `CO[C@H]([C@H](C)/C=C/N(C)C=O)[C@@H](C)C(=O)CC[C@H](C)[C@H](O)[C@H](C)[C@H]1OC(=O)/C=C/C(C)=C/[C@H](O)[C@H](OC)C[C@@H]2C=CC[C@@H](C[C@H](OC)[C@@]3(CO3)[C@@H](OC)C[C@@H](OC)[C@@H]1C)O2` the value was 3.02% (inactive); for `O=c1[nH]c2ccccc2n1C1CCN(C(c2ccccc2)c2nnnn2Cc2ccccc2)CC1` (stereo not given), -9.55% (inactive); for `COC(=O)C1=C(c2ccc(F)cc2OCc2ccccc2)C[C@@H]2CC[C@H]1N2C(=O)NCc1ccc(Cl)cc1`, 17.6% (inactive).
Take `COC(=O)C1=C(c2ccc(-c3ccccc3)c(F)c2)C[C@@H]2CC[C@H]1N2C(=O)NCc1ccc(F)cc1`: the inhibition is 28.2% (active).
On to `O=c1[nH]c2ccccc2n1C1CCN(C(c2ccnc3ccccc23)c2nnnn2Cc2ccccc2)CC1` (stereo not given), for which the inhibition is -0.89% (inactive).
As to `Cc1ccc(-c2nc3ccccc3c(=O)n2-c2ccc(Br)cn2)cc1`, the inhibition was 8.84% (inactive).
With `Cc1ccccc1CCC[C@@H](CC1CCCCC1)CN(C)C(=O)Oc1ccccc1`, the inhibition is 1.44% (inactive).
With `COP(=O)(Sc1ccccc1)C(Cc1ccccc1)NC(=O)OCc1ccccc1` (stereo not given), the inhibition was 2.57% (inactive).

One may read the inhibition as the relative decrease from the control value, in per cent.
